Experimental data taken from PubChem BioAssay (NCI).
This is part of a sample that, as a whole, favours compounds with a hit. Of some 79,000 tested, about 15% had one in any assay. The source made the active and inactive calls. No stated cut-off is given here; in the data, active means growth inhibition above about 70%; inactive means the rest.

Test: NCI Yeast Anticancer Drug Screen. Data for the cln2 rad14 strain (AID 165);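 further: 0% = growth equal to vehicle treated cultures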
Conditions: S. cerevisiae cln2 rad14 strain, at 50.0 µM, active compounds read high
Method in brief: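 Yeast carrying cln2 and rad14 alterations (cell cycle control and DNA damage repair) were exposed to compounds. Growth inhibition was measured against vehicle-treated controls.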

Row | SMILES | growth inhibition
1 | CCCCCCCCCCCCCC/C=C\C(CC(=O)O)C(=O)O (stereo unspecified) | -32.6% (inactive)
2 | O=C1C=C[C@H](O)[C@@]2(CO)O[C@@H]12 | -6.1% (inactive)
3 | Nc1ncnc2c1ncn2C1OC(CO)C2OC21 (stereo unspecified) | 12.5% (inactive)
4 | N#C/C(=C\c1ccc(C#N)cc1)C(=O)c1ccccc1 | 19% (inactive)
5 | Cc1cc2c3ccc(C)[n+](C)c3ccc2n1C | -66.6% (inactive)
6 | CCCNS(=O)(=O)c1ccc(Cl)cc1 | 1.55% (inactive)
7 | CC(=O)N(CCCCCCN(C(C)=O)C(C)=O)C(C)=O | -0.55% (inactive)
8 | ClCc1cccc2c(CCl)cccc12 | 33% (inactive)
9 | Nc1c(O)c(S(=O)(=O)O)c(O)c2c1C(=O)c1ccccc1C2=O | 30.9% (inactive)
10 | O=C(O)Cc1ccc(Cl)cc1 | 3.65% (inactive)
11 | COc1ccc(C(=O)/C(=N/Nc2ccccc2)c2ccc(OC)cc2)cc1 | 2% (inactive)
12 | O=C1CSc2ccccc2N1 | -12.7% (inactive)
13 | Clc1ccc(-c2noc(/C=C\c3ccccc3)n2)cc1 | 12.1% (inactive)
14 | CC(=O)N(C)N=Nc1ccc(C)cc1 | 4% (inactive)
15 | CC(=O)C1C(=O)C(=O)N(c2ccc(Cl)c(Cl)c2)C1=O (stereo unspecified) | -14.4% (inactive)
16 | CCC(=O)Oc1ccc2ccccc2c1 | 14.8% (inactive)
17 | COC1OC(C(O)C(O)CO)C(O)C(O)C1O (stereo unspecified) | -55.7% (inactive)
18 | CN(C(=S)S(=O)(=O)C12CC3CC(CC(C3)C1)C2)c1ccccc1 | -11.5% (inactive)
19 | COC1OC(C(COC(C)=O)OC(C)=O)C(OC(C)=O)C(OC(C)=O)C1OC(C)=O (stereo unspecified) | -46.5% (inactive)

Row | SMILES | growth inhibition
20 | N#C/C(=C\c1ccc2c(c1)OCO2)c1ccccc1 | 10.2% (inactive)
21 | CN1CCCN(C(c2ccccc2)c2ccc(Cl)cc2)CC1 (stereo unspecified) | 19.9% (inactive)
22 | OCC1CCC(O)C(CO)N1 (stereo unspecified) | 8.85% (inactive)
23 | CCCCOC(=O)c1ccc(NC(=O)CCl)cc1 | 12.5% (inactive)
24 | COc1ccc(NNS(=O)(=O)O)cc1 | -10.8% (inactive)
25 | C=CCC(OC(C)=O)c1ccc(OC)c(OC)c1 (stereo unspecified) | -13.9% (inactive)
26 | COc1cccc(C(=O)O)c1OC | 3.75% (inactive)
27 | COc1ccc(-c2csc(NC(=O)Nc3nc(-c4ccc(OC)cc4)cs3)n2)cc1 | -8.35% (inactive)
28 | C=CCNC(=S)N/C=C(/C(=O)c1ccccc1)c1ccccc1 | -31.5% (inactive)
29 | O=C(NCc1ccccc1)/C(=C/c1ccccc1)NC(=O)c1ccccc1 | -7.2% (inactive)
30 | c1cc(CNCCNCc2ccncc2)ccn1 | -4.15% (inactive)
31 | Nc1ccn(C2OC(CO)C(O)C2F)c(=O)n1 (stereo unspecified) | 10.7% (inactive)
32 | C=COC(=O)CCOCC(CC)CCCC (stereo unspecified) | -6.2% (inactive)
33 | CCOC(=O)CO | 0.3% (inactive)
34 | O=C(NCCc1ccccc1)/C(=C\c1ccc(Cl)cc1Cl)NC(=O)c1ccccc1 | -5.95% (inactive)
35 | N#Cc1ccc2nc[nH]c2c1 | 19.4% (inactive)
36 | CCOc1ccc(C(=O)NCC(C)C)cc1 | -14.1% (inactive)
37 | c1ccc2[nH]c(Cc3nc4ccccc4[nH]3)nc2c1 | 7.65% (inactive)
38 | Cc1ccc(/C=N/NC(N)=S)s1 | -41.5% (inactive)

Test: NCI Yeast Anticancer Drug Screen. Data for the bub3 strain (AID 167)
Conditions: S. cerevisiae bub3 mutant strain, at 50.0 µM, active compounds read high
Method in brief: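 Mutant yeast screening strain plus compound; vehicle-treated cultures serve as the 0% inhibition reference.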

Row | SMILES | growth inhibition
39 | CCCCCCCCCCCCCC/C=C\C(CC(=O)O)C(=O)O (stereo unspecified) | -28.4% (inactive)
40 | O=C1C=C[C@H](O)[C@@]2(CO)O[C@@H]12 | -13.7% (inactive)
41 | Nc1ncnc2c1ncn2C1OC(CO)C2OC21 (stereo unspecified) | -5.95% (inactive)
42 | N#C/C(=C\c1ccc(C#N)cc1)C(=O)c1ccccc1 | 9.95% (inactive)
43 | Cc1cc2c3ccc(C)[n+](C)c3ccc2n1C | 7.65% (inactive)
44 | CCCNS(=O)(=O)c1ccc(Cl)cc1 | -4.75% (inactive)
45 | CC(=O)N(CCCCCCN(C(C)=O)C(C)=O)C(C)=O | -9.85% (inactive)
46 | ClCc1cccc2c(CCl)cccc12 | -14.7% (inactive)
47 | Nc1c(O)c(S(=O)(=O)O)c(O)c2c1C(=O)c1ccccc1C2=O | 34.9% (inactive)
48 | O=C(O)Cc1ccc(Cl)cc1 | -25.2% (inactive)
49 | COc1ccc(C(=O)/C(=N/Nc2ccccc2)c2ccc(OC)cc2)cc1 | 1.8% (inactive)
50 | O=C1CSc2ccccc2N1 | 1.3% (inactive)
51 | Clc1ccc(-c2noc(/C=C\c3ccccc3)n2)cc1 | 8.7% (inactive)
52 | CC(=O)N(C)N=Nc1ccc(C)cc1 | 0.1% (inactive)
53 | CC(=O)C1C(=O)C(=O)N(c2ccc(Cl)c(Cl)c2)C1=O (stereo unspecified) | -9.5% (inactive)
54 | CCC(=O)Oc1ccc2ccccc2c1 | 17.4% (inactive)
55 | COC1OC(C(O)C(O)CO)C(O)C(O)C1O (stereo unspecified) | -3.65% (inactive)
56 | CN(C(=S)S(=O)(=O)C12CC3CC(CC(C3)C1)C2)c1ccccc1 | 17.5% (inactive)
57 | COC1OC(C(COC(C)=O)OC(C)=O)C(OC(C)=O)C(OC(C)=O)C1OC(C)=O (stereo unspecified) | 52.2% (inactive)

Row | SMILES | growth inhibition
58 | N#C/C(=C\c1ccc2c(c1)OCO2)c1ccccc1 | 1.95% (inactive)
59 | CN1CCCN(C(c2ccccc2)c2ccc(Cl)cc2)CC1 (stereo unspecified) | 27.6% (inactive)
60 | OCC1CCC(O)C(CO)N1 (stereo unspecified) | -16.2% (inactive)
61 | CCCCOC(=O)c1ccc(NC(=O)CCl)cc1 | 13.8% (inactive)
62 | COc1ccc(NNS(=O)(=O)O)cc1 | -1.65% (inactive)
63 | C=CCC(OC(C)=O)c1ccc(OC)c(OC)c1 (stereo unspecified) | 8.7% (inactive)
64 | COc1cccc(C(=O)O)c1OC | -5.35% (inactive)
65 | COc1ccc(-c2csc(NC(=O)Nc3nc(-c4ccc(OC)cc4)cs3)n2)cc1 | 7.7% (inactive)
66 | C=CCNC(=S)N/C=C(/C(=O)c1ccccc1)c1ccccc1 | -20.4% (inactive)
67 | O=C(NCc1ccccc1)/C(=C/c1ccccc1)NC(=O)c1ccccc1 | -12.3% (inactive)
68 | c1cc(CNCCNCc2ccncc2)ccn1 | -34% (inactive)
69 | Nc1ccn(C2OC(CO)C(O)C2F)c(=O)n1 (stereo unspecified) | -0.1% (inactive)
70 | C=COC(=O)CCOCC(CC)CCCC (stereo unspecified) | -4.55% (inactive)
71 | CCOC(=O)CO | 17.2% (inactive)
72 | O=C(NCCc1ccccc1)/C(=C\c1ccc(Cl)cc1Cl)NC(=O)c1ccccc1 | 4.35% (inactive)
73 | N#Cc1ccc2nc[nH]c2c1 | -15.4% (inactive)
74 | CCOc1ccc(C(=O)NCC(C)C)cc1 | 9% (inactive)
75 | c1ccc2[nH]c(Cc3nc4ccccc4[nH]3)nc2c1 | 35% (inactive)
76 | Cc1ccc(/C=N/NC(N)=S)s1 | -12.8% (inactive)
